ATXN2 expr inh: Primary qHTS for Inhibitors of ATXN expression; HEK-293 ATXN2-luciferase reporter, luminescence, 24 h; Potency, µM (series often up to 57 µM), usual class: inhibitors; 360,000 tested, 0.72% active; also: nearly all actives have a fitted effect of over 55% in size
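qHTS (up to 57 uM final) was run with 24 h compound exposure of reporter cells at 37 °C. Each well was multiplexed: SteadyGlo luminescence measured ATXN2-luciferase expression after a fluorogenic Gly-Phe-AFC viability readout (25 uM final).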
DRD3 antagonist: qHTS of D3 Dopamine Receptor Antagonist: qHTS | D(3) dopamine receptor (Homo sapiens), P35462 | D3R cells, DiscoveRx beta-arrestin luminescence, antagonist mode; stronger effect = lower value | max response, negative = inhibition, % | 360,000 tested, 2.5% active; in the data active = max response below about -50%; inconclusive = no clear call, values can overlap the other calls
Target sequence (P35462 whole entry, looked up): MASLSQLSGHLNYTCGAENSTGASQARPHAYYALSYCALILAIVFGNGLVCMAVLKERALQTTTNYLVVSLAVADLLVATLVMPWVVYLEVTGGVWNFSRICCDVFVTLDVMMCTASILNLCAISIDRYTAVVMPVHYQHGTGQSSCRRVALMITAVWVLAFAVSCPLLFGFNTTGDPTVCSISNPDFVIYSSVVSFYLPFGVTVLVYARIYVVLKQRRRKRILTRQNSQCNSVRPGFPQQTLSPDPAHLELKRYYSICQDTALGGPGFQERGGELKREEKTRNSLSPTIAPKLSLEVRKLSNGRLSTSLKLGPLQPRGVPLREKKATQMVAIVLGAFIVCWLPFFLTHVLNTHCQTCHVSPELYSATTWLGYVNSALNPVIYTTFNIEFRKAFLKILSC
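Cells plated overnight at 1500 cells/well, then exposed to library compounds with dopamine controls for 90 minutes at 37 degrees C. DiscoveRx reagent added for 30–60 minutes at room temperature; luminescence read, quantitative HTS format.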
HepG2 viability: qHTS for Inhibitors of TGF-b: Cytotox Counterscreen. 410,000 tested, 0.76% active. Potency, µM (highest dose often 46.1 µM), usual class: cytotoxic. HepG2 CAGA-GFP viability, ATP luminescence, 18 h
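CellTiter-Glo luminescence gave cytotoxicity after 18 hours at 37 degrees C. The cells were HepG2 CAGA-GFP in 1% FBS DMEM, stimulated with 500 pg/mL TGF-beta after compound addition. %Activity was normalised to no-cell wells (complete cell-killing) and DMSO (no toxicity), and curves were fitted and classified.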
TGFb SMAD3 inh: qHTS for Inhibitors of TGF-b; Potency, µM (series often up to 46.1 µM), actives largely listed as inhibitors; HepG2 CAGA-GFP TGF-b/SMAD3 reporter, GFP fluorescence, 18 h; TGF-beta stimulated, 500 pg/mL final; 410,000 tested, 1.2% active; also: nearly all actives have a fitted effect of over 65% in size
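First, reporter cells (HEPG2 CAGA-GFP) rested 2 h at 37 degrees C. Next, compounds were pinned in and TGF-beta added to 500 pg/mL final. After 18 h, GFP was imaged per cell and summed per well.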
S2 tox: Viability Counterscreen for Primary qHTS for Inhibitors of ATXN expression. AID 651635, 2014. Potency, µM (titrated, usually from 56.7 µM), hits mostly cytotoxic. 400,000 tested, 0.49% active. S2 cells (HEK-293 line with an ATXN2-luciferase reporter) viability, CellTiter-Fluor protease fluorescence, 24 h; also: nearly all actives have a fitted effect of over 40% in size
D3 ag: qHTS of D3 Dopamine Receptor Agonist: qHTS; D(3) dopamine receptor (Homo sapiens), P35462; D3R DiscoveRx beta-arrestin cells, luminescence, 90 min; max activation, %; 410,000 tested, 0.58% active; in the data active = max activation above about 30%
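Agonist-mode cell screen: cells plated at 1500/well and incubated overnight at 37 °C, then exposed to library compounds for 90 min at 37 °C. Detection reagent was added for 30–60 min at room temperature, and luminescence was read.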
Hits are given with their value; ! = not confirmed by another sample. Sampled rows, rich in hits. Any-hit rate of the full collection: about 4.7%. Unless noted, calls follow the shape of the dose curve; as a rule, active = well fitted curve in the direction sought with a large enough effect; inconclusive = small, poorly fitted or top-dose-only effect, or another doubt; inactive = no such curve, though single readings can be large; an effect the other way counts as inactive or inconclusive.

C=CCn1c(Cc2ccccc2)nc2c(cnn2-c2ccccc2)c1=O was read as ATXN2 expr inh inactive, DRD3 antagonist inactive, HepG2 viability inactive, TGFb SMAD3 inh inconclusive, S2 tox inactive and D3 ag 39.
For CCCCC(=O)OCC(=O)[C@]1(O)Cc2c(O)c3c(c(O)c2[C@@H](O[C@H]2C[C@H](NC(=O)C(F)(F)F)[C@H](O)[C@H](C)O2)C1)C(=O)c1c(OC)cccc1C3=O the results were D3 ag inactive.
`CCOC(=O)C1=C(CS(=O)(=O)c2ccc(Br)cc2)NC(=O)NC1c1ccccc1` (configuration not stated) gave ATXN2 expr inh inactive, HepG2 viability inactive, TGFb SMAD3 inh inconclusive, S2 tox inactive and D3 ag inactive.
COc1cccc(N2C(N)=NC(N)=NC2(C)C)c1 was read as ATXN2 expr inh inactive, DRD3 antagonist inactive, HepG2 viability inactive, TGFb SMAD3 inh inactive, S2 tox inactive and D3 ag inactive.
`CCOC(=O)c1c(C)[nH]c(C)c1S(=O)(=O)N(C)CC(=O)Nc1ccc(OC)cc1` gave ATXN2 expr inh inactive, HepG2 viability inactive, TGFb SMAD3 inh inactive, S2 tox inactive and D3 ag inactive.
`O=C(CCn1cnc2ccccc2c1=O)Nc1cccc(Cl)c1Cl` gave DRD3 antagonist inactive, HepG2 viability inactive, TGFb SMAD3 inh inactive, S2 tox 0.159µM and D3 ag inactive.
Screening OC1(c2cccnc2)CCN(Cc2ccc3c(c2)CN(Cc2cc(F)ccc2F)CCO3)CC1 returned S2 tox inactive.
`CCOC(=O)c1c2c(n(-c3ccc(OC)cc3)c1C)C(=O)C(=O)c1ccccc1-2` gave ATXN2 expr inh 8.91µM, DRD3 antagonist inactive, HepG2 viability 3.16µM, TGFb SMAD3 inh inconclusive, S2 tox 8.91µM and D3 ag inactive.
Screening Cc1[nH]n2c(=O)cc(-c3ccc([N+](=O)[O-])cc3)nc2c1-c1ccccc1 returned ATXN2 expr inh 20µM, DRD3 antagonist -81, HepG2 viability inactive, TGFb SMAD3 inh inconclusive, S2 tox inconclusive and D3 ag inactive.
Screening CC(Oc1ccc2c3c(c(=O)oc2c1)CCC3)C(=O)NCC1CCC(C(=O)O)CC1 (configuration not stated) returned ATXN2 expr inh inactive, DRD3 antagonist inactive, HepG2 viability inactive, TGFb SMAD3 inh inactive, S2 tox inactive and D3 ag 43.1.
For O=S(=O)(Cc1cc(Cl)nc(-c2ccncc2)n1)c1ccccc1 the results were ATXN2 expr inh inactive, DRD3 antagonist inactive, HepG2 viability inactive, TGFb SMAD3 inh inactive, S2 tox inactive and D3 ag inactive.
CC(=O)C1=C(C)NC2=C(C(=O)c3ccccc32)C1c1ccccc1 (configuration not stated) was read as ATXN2 expr inh inactive, DRD3 antagonist -52.3, HepG2 viability inactive, TGFb SMAD3 inh inactive, S2 tox inactive and D3 ag inactive.
O=C(Nc1ccc2nc3n(c(=O)c2c1)CCCC3)c1cc([N+](=O)[O-])ccc1F was read as ATXN2 expr inh 25µM, DRD3 antagonist inactive, HepG2 viability inactive, TGFb SMAD3 inh inconclusive and D3 ag inactive.
CCC(=O)Nc1nc2ccc(S(C)(=O)=O)cc2s1 was read as ATXN2 expr inh inactive, DRD3 antagonist inactive, HepG2 viability inactive, TGFb SMAD3 inh inactive, S2 tox inactive and D3 ag inactive.
COc1ccc(CNCc2ccccc2C(F)(F)F)cc1 was read as ATXN2 expr inh inconclusive, DRD3 antagonist inactive, HepG2 viability inactive, TGFb SMAD3 inh inactive, S2 tox inactive and D3 ag inactive.
Screening O=Cc1cc(N=Nc2ccccc2Cl)ccc1O returned ATXN2 expr inh inactive, DRD3 antagonist inconclusive, HepG2 viability inactive, TGFb SMAD3 inh inconclusive, S2 tox 34µM and D3 ag inactive.
Screening CCOc1ccc(NC(=O)c2ccc3c(=O)n4c(nc3c2)CCCCC4)cc1 returned ATXN2 expr inh inactive, DRD3 antagonist inactive, HepG2 viability 8.9µM!, TGFb SMAD3 inh inactive, S2 tox inactive and D3 ag inactive.
CO/N=C(\C(=O)N[C@@H]1C(=O)N2C(C(=O)O)=C(CSc3nc(C)c(CC(=O)O)s3)CS[C@H]12)c1csc(N)n1 was read as D3 ag inactive.
`COc1ccc(C(=O)COC(=O)c2cccc(NC(=O)c3ccc(OC)c(OC)c3)c2)cc1` gave ATXN2 expr inh inactive, HepG2 viability inactive, TGFb SMAD3 inh inactive, S2 tox inconclusive and D3 ag inactive.
CCN(CC)CC(=O)OCC(=O)[C@@]1(O)CC[C@H]2[C@@H]3CCC4=CC(=O)CC[C@]4(C)[C@H]3[C@@H](O)C[C@@]21C was read as ATXN2 expr inh inactive and S2 tox inactive.
For Oc1c(Br)cc(Br)c2cccnc12 the results were ATXN2 expr inh 22µM!, DRD3 antagonist inactive, HepG2 viability inactive, TGFb SMAD3 inh inconclusive, S2 tox inconclusive and D3 ag inactive.
CCCCCCSc1ccc(-c2nc3cc(C)ccn3c2NC2CCCCC2)cc1 was read as ATXN2 expr inh inactive, DRD3 antagonist inactive, HepG2 viability inactive, TGFb SMAD3 inh inconclusive, S2 tox inconclusive and D3 ag inactive.
Screening COCCCNC(=O)CSc1nc2cc3c(cc2c(=O)n1CCCC(=O)NCc1ccc2c(c1)OCO2)OCO3 returned HepG2 viability inactive, TGFb SMAD3 inh inactive and D3 ag inactive.
For CC(OC(=O)c1c2c(nc3ccccc13)/C(=C\c1ccc3c(c1)OCO3)CCC2)C(=O)Nc1ccc(S(N)(=O)=O)cc1 (configuration not stated) the results were ATXN2 expr inh inactive, DRD3 antagonist inactive, HepG2 viability inactive, TGFb SMAD3 inh inconclusive, S2 tox inactive and D3 ag inactive.
`O=C(CN1CCC(n2nnc3cc(F)ccc32)CC1)NC1CCCCC1` gave ATXN2 expr inh inactive, DRD3 antagonist -86, HepG2 viability inactive, TGFb SMAD3 inh inactive, S2 tox inactive and D3 ag inactive.
Cc1cc(C)c(OCC(=O)Nc2cccc(NC(=O)c3ccco3)c2)c(Br)c1 was read as ATXN2 expr inh inconclusive, DRD3 antagonist inactive, HepG2 viability inactive, TGFb SMAD3 inh inconclusive, S2 tox inconclusive and D3 ag 33.8.
Screening CCOC(=O)C1CCCN(S(=O)(=O)c2cc3c(cc2C)NC(=O)CO3)C1 (configuration not stated) returned ATXN2 expr inh inactive, HepG2 viability inactive, TGFb SMAD3 inh inactive, S2 tox inactive and D3 ag inactive.
`COc1ccc(C(CNC(=O)C(C)(C)Oc2ccc(Cl)cc2)N2CCCC2)cc1` (configuration not stated) gave DRD3 antagonist -114, HepG2 viability inactive, TGFb SMAD3 inh inactive, S2 tox inactive and D3 ag inactive.
Cc1ccc(C(=O)NCC(c2ccc3c(c2)OCO3)N2CCOCC2)cc1C (configuration not stated) was read as ATXN2 expr inh inactive, HepG2 viability inactive, TGFb SMAD3 inh inactive, S2 tox inactive and D3 ag inactive.
CC(C)(C)NC(=O)[C@@H]1C[C@@H]2CCCC[C@@H]2CN1C[C@@H](O)[C@H](Cc1ccccc1)NC(=O)[C@H](CC(N)=O)NC(=O)c1ccc2ccccc2n1 was read as ATXN2 expr inh inconclusive, DRD3 antagonist inactive, HepG2 viability inactive, TGFb SMAD3 inh inconclusive, S2 tox 32µM and D3 ag inactive.

High-throughput results from PubChem BioAssay.
